# Experimental data taken from the supplement of paper PMC6805474.
# System: Schistosoma mansoni schistosomula (NMRI)
# Test: phenotypic severity score (0-4); higher = more antischistosomal effect, active = 2 or more
# Details: 48 h; 10 µM
# 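Note: visual microscopic scoring of shape, motility and density changes versus 0.5% DMSO solvent controls, one point per descriptor, degeneracy or death scored 4, mean of duplicate wells.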
row,SMILES,phenotypic severity score
1,COc1ccc(S(=O)(=O)Nc2ccc(CN3CCN(C(=O)c4cccc(C#N)c4)CC3)cc2)cc1,0 (inactive)
2,COCC(C)NC(=O)CSc1ncnc2sc(-c3ccccc3)cc12 (stereo not drawn),0 (inactive)
3,Cc1cc(C)c2cc(C(=O)NC3CCCCCCC3)[nH]c2c1,1 (inactive)
4,COc1ccc(Cn2cnc3c(-c4ccco4)nc(Cl)nc32)cc1,0 (inactive)
5,COc1ccc(-c2onc(C(F)(F)F)c2-c2ccc(Cl)cc2)c(O)c1,0 (inactive)
6,COc1ccc(C(=N)N)cc1-c1cn(-c2ccc(C(=N)N)cc2)nn1,0 (inactive)
7,CN1CCN(S(=O)(=O)c2ccc(-c3ccc4c(Nc5ncc(Cl)cn5)ccnc4c3)cc2)CC1,4 (active)
8,Clc1ccc(-n2cc(COc3ccnc4ccccc34)nn2)cc1,0 (inactive)
9,COc1ccc(Cl)cc1NC(=O)CN(C)C(=O)c1cnn(-c2ccccc2)n1,0 (inactive)
10,c1ccc(Oc2ccc(-c3cc(N4CCOCC4)[nH]n3)cc2)cc1,0 (inactive)
11,Nc1ncc(Br)cc1-c1nc2cc(Cl)cnc2[nH]1,0 (inactive)
12,N#Cc1ccc(-c2ccc(OCC(N)=O)cc2)cc1,1 (inactive)
13,O=C(C(Cc1c[nH]c2ccccc12)NS(=O)(=O)c1ccc(Cl)cc1)N1CCCCC1 (stereo not drawn),0 (inactive)
14,CCC(Sc1nc2ccccc2o1)C(=O)Nc1nnc(C)s1 (stereo not drawn),0 (inactive)
15,CCc1c(C)nc(-n2nc(C)cc2NC(=O)c2ccccc2SC)[nH]c1=O,1 (inactive)
16,c1ccc(-c2nc(NC3CCCCC3)cc(C3CC3)n2)nc1,0 (inactive)
17,c1ccc(Oc2ccc(-c3cc(C4CCOCC4)[nH]n3)cc2)cc1,0 (inactive)
18,Cc1cccc(Cn2ccc(NC(=O)c3ccc4c(c3)OCO4)n2)c1,0 (inactive)
19,COc1cc(C2=NCCN2)ccc1-c1cn(-c2cccc(C3=NCCN3)c2)nn1,0 (inactive)
20,O=C(c1ccc(F)cc1)N(CCNc1ccccc1)c1ccccc1,0 (inactive)
21,Cc1cc(OCC(=O)NCc2ccccc2)c2cc(Br)ccc2n1,0 (inactive)
22,COc1cccc2c(C)nc(N=C(N)N)nc12,0 (inactive)
23,CC(C)n1ncc2c(C(=O)NCC(c3cccs3)N3CCOCC3)cc(-c3ccccc3)nc21 (stereo not drawn),0 (inactive)
24,CCN(CC)CCCCCCNc1cc(OC)cc2c(C)ccnc12,0 (inactive)

# Same assay, conditions: 72 h; 10 µM
row,SMILES,phenotypic severity score
1,c1ccc(C[C@@H]2CN(c3nccc(Oc4ccc(-n5ccnc5)cc4)n3)CCN2)cc1,0 (inactive)
2,Cc1nc(-c2cccc(NCc3ccccc3)c2)[nH]c1C,0 (inactive)
3,c1cc(C2=NCCN2)cc(-c2cc(-c3ccc(C4=NCCN4)cc3)no2)c1,0 (inactive)
4,NCCC(O)C(=O)N[C@@H]1C[C@H](N)[C@@H](OC2O[C@H](CN)[C@@H](O)[C@H](O)[C@H]2O)[C@H](O)C1OC1O[C@H](CO)[C@@H](O)[C@H](N)[C@H]1O (stereo partly drawn),0 (inactive)
5,Nc1ccc(C(=O)Nc2ccc(-c3nc4ccccc4o3)cc2)cc1,0 (inactive)
6,Cc1ccc2nc(Cl)c(CNCc3cccs3)cc2c1,0 (inactive)
7,Cc1nn(C)cc1C(C)Nc1nncc(-c2ccc(C(F)(F)F)cc2)n1 (stereo not drawn),0 (inactive)
8,Clc1cccc(C(c2ccc(CN3CCNCC3)cc2)n2ccnc2)c1 (stereo not drawn),4 (active)
9,Nc1ccc2ncnc(Nc3ccc(OCc4cccc(F)c4)c(Cl)c3)c2c1,4 (active)
10,COc1ccc(C2=NN(C3CCCCCC3)C(=O)[C@@H]3CC=CC[C@H]23)cc1OCCCCOc1ccc(-c2nn[nH]n2)cc1,0 (inactive)
11,Clc1ccc(CN2CCN(C3=NCCN3)CC2)cc1Cl,0 (inactive)
12,Cc1nc(-c2ccccn2)nc(NCCc2ccc(S(C)(=O)=O)cc2)c1Cl,4 (active)
13,COc1ccc(-c2nn(C(C)C)c3ncnc(N)c23)cc1OC,0 (inactive)
14,O=C(Nc1c(O)cccc1-c1nc2c(C(=O)O)cccc2o1)c1cc(-c2ccccc2)on1,0 (inactive)
15,CC[P](CC)(CC)=[Au][S][C@H]1O[C@@H](COC(C)=O)[C@H](OC(C)=O)[C@@H](OC(C)=O)[C@@H]1OC(C)=O,4 (active)
16,COc1ccc(S(=O)(=O)Nc2ccc(CN3CCN(C(=O)c4cccc(C#N)c4)CC3)cc2)cc1,1 (inactive)
17,COCC(C)NC(=O)CSc1ncnc2sc(-c3ccccc3)cc12 (stereo not drawn),0 (inactive)
18,Cc1cc(C)c2cc(C(=O)NC3CCCCCCC3)[nH]c2c1,0 (inactive)
19,COc1ccc(Cn2cnc3c(-c4ccco4)nc(Cl)nc32)cc1,0 (inactive)
20,COc1ccc(-c2onc(C(F)(F)F)c2-c2ccc(Cl)cc2)c(O)c1,0 (inactive)

row,SMILES,phenotypic severity score
1,COc1ccc(C(=N)N)cc1-c1cn(-c2ccc(C(=N)N)cc2)nn1,0 (inactive)
2,CN1CCN(S(=O)(=O)c2ccc(-c3ccc4c(Nc5ncc(Cl)cn5)ccnc4c3)cc2)CC1,4 (active)
3,Clc1ccc(-n2cc(COc3ccnc4ccccc34)nn2)cc1,0 (inactive)
4,COc1ccc(Cl)cc1NC(=O)CN(C)C(=O)c1cnn(-c2ccccc2)n1,0 (inactive)
5,c1ccc(Oc2ccc(-c3cc(N4CCOCC4)[nH]n3)cc2)cc1,0 (inactive)
6,Nc1ncc(Br)cc1-c1nc2cc(Cl)cnc2[nH]1,0 (inactive)
7,N#Cc1ccc(-c2ccc(OCC(N)=O)cc2)cc1,0 (inactive)
8,O=C(C(Cc1c[nH]c2ccccc12)NS(=O)(=O)c1ccc(Cl)cc1)N1CCCCC1 (stereo not drawn),0 (inactive)
9,CCC(Sc1nc2ccccc2o1)C(=O)Nc1nnc(C)s1 (stereo not drawn),0 (inactive)
10,CCc1c(C)nc(-n2nc(C)cc2NC(=O)c2ccccc2SC)[nH]c1=O,3 (active)
11,c1ccc(-c2nc(NC3CCCCC3)cc(C3CC3)n2)nc1,0 (inactive)
12,c1ccc(Oc2ccc(-c3cc(C4CCOCC4)[nH]n3)cc2)cc1,0 (inactive)
13,Cc1cccc(Cn2ccc(NC(=O)c3ccc4c(c3)OCO4)n2)c1,0 (inactive)
14,COc1cc(C2=NCCN2)ccc1-c1cn(-c2cccc(C3=NCCN3)c2)nn1,0 (inactive)
15,O=C(c1ccc(F)cc1)N(CCNc1ccccc1)c1ccccc1,1 (inactive)
16,Cc1cc(OCC(=O)NCc2ccccc2)c2cc(Br)ccc2n1,0 (inactive)
17,COc1cccc2c(C)nc(N=C(N)N)nc12,0 (inactive)
18,CC(C)n1ncc2c(C(=O)NCC(c3cccs3)N3CCOCC3)cc(-c3ccccc3)nc21 (stereo not drawn),1 (inactive)
19,CCN(CC)CCCCCCNc1cc(OC)cc2c(C)ccnc12,0 (inactive)
